Here are results for 40 compounds from PubChem BioAssay (EPA / NIEHS).

Test [1] has as its target Peroxisome proliferator-activated receptor gamma (Homo sapiens) (UniProt P37231). As to the kind of experiment: OT_PPARg_PPARgSRC1_0480: Odyssey Thera (OT) 8-hour Protein-Complementation Assay for Peroxisome Proliferator-activated Receptor Gamma / SRC-1 Co-activator (AID 2283387). The procedure, abridged: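 Read-out: 488 nm N/C fluorescence ratio from complemented Venus YFP fragments, ≥350 cells per image, gain-of-signal fitted against DMSO baseline. Fusions of PPARg/SRC-1 with IFP1/IFP2 expressed transiently in HEK293T; compounds applied 8 h.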

Test [2] has the same target. Briefly: OT_PPARg_PPARgSRC1_1440: Odyssey Thera (OT) 24-hour Protein-Complementation Assay for Peroxisome Proliferator-activated Receptor Gamma/ SRC-1 Co-activator (AID 2283388). The essentials:
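HEK293T transiently transfected with PPARg/SRC-1 split-Venus YFP fusions 48 h before dosing, then treated 24 h at 37C. Fixed cells imaged; nuclear/cytoplasmic 488 nm fluorescence ratio, gain of signal versus DMSO.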

Test [3] is described as follows: CEETOX_H295R_11DCORT: CeeTox H295R High-throughput Steroidogenesis Assay for 11-Deoxycortisol (11DCORT) (AID 2283432; active = hit-call score of the fitted dose curve at least 0.9, where 1 is the maximum; inactive = score below 0.9;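 as to AC50: 11-deoxycortisol secreted into the medium measured by LC-MS/MS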). The following applies: actives raise or lower the signal. The procedure, abridged: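 H295R cells; 10 uM forskolin prestim 48 h; compound in 0.1% DMSO 48 h; media extracted with MTBE; 11-deoxycortisol by LC-MS/MS, 7-point standard curve; gain/loss vs DMSO baseline; viability by MTT in same wells.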

Test [4] in a line: CEETOX_H295R_OHPREG: CeeTox H295R High-throughput Steroidogenesis Assay for OH-Pregnenolone (OHPREG) (AID 2283434; active = hit-call score of the fitted dose curve at least 0.9, where 1 is the maximum; inactive = score below 0.9). The following applies: actives raise or lower the signal. The procedure, abridged:
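Secreted 17alpha-hydroxypregnenolone measured by HPLC-MS/MS after liquid-liquid extraction. Human adrenal H295R cells received 48 h forskolin (10 uM) stimulation before 48 h chemical exposure at 0.1% final DMSO; MTT viability in same wells; bidirectional fit against DMSO.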

Test [5] in a line: CEETOX_H295R_CORTISOL: CeeTox H295R High-throughput Steroidogenesis Assay for Cortisol (AID 2283438; active = hit-call score of the fitted dose curve at least 0.9, where 1 is the maximum; inactive = score below 0.9). The following applies: actives raise or lower the signal. The procedure, abridged: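 Cortisol measured by HPLC-MS/MS after MTBE extraction of medium from H295R cells exposed 48 h to chemical (0.1% DMSO), following 48 h prestimulation with 10 uM forskolin. Viability assessed by MTT in the same wells.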

Test [6] is described as follows: CEETOX_H295R_DOC: CeeTox H295R High-throughput Steroidogenesis Assay for DOC (AID 2283439; active = hit-call score of the fitted dose curve at least 0.9, where 1 is the maximum; inactive = score below 0.9). The note with it: actives raise or lower the signal. The procedure, abridged: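 11-Deoxycorticosterone quantified in medium by MTBE extraction and HPLC-MS/MS after 48 h chemical exposure (0.1% DMSO) of forskolin-primed (10 uM, 48 h) H295R cells. Same-well MTT viability; data fitted bidirectionally against DMSO.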

The nature of test [7]: CEETOX_H295R_ESTRADIOL: CeeTox H295R High-throughput Steroidogenesis Assay for Estradiol (AID 2283440; active = hit-call score of the fitted dose curve at least 0.9, where 1 is the maximum; inactive = score below 0.9;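 also: estradiol secreted into medium quantified by LC-MS/MS after dansyl derivatisation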). The note with it: actives raise or lower the signal. The procedure, abridged: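 H295R cells pre-stimulated 48 h with 10 uM forskolin, then exposed 48 h to chemical in 0.1% DMSO. Medium estradiol quantified by MTBE extraction, dansyl derivatisation and HPLC-MS/MS; bidirectional fit versus DMSO; MTT viability required >/=70%.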

Test [8] can be described thus: CEETOX_H295R_ESTRONE: CeeTox H295R High-throughput Steroidogenesis Assay for Estrone (AID 2283441; active = hit-call score of the fitted dose curve at least 0.9, where 1 is the maximum; inactive = score below 0.9). The note with it: actives raise or lower the signal. The essentials: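 Estrone secreted into medium quantified by LC-MS/MS after dansyl chloride derivatization, following 48 h chemical exposure (0.1% DMSO final) of forskolin-prestimulated (10 uM, 48 h) H295R cells; gain or loss fitted against DMSO; MTT viability in same wells.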

A short description of test [9]: CEETOX_H295R_PROG: CeeTox H295R High-throughput Steroidogenesis Assay for Progesterone (PROG) (AID 2283442; active = hit-call score of the fitted dose curve at least 0.9, where 1 is the maximum; inactive = score below 0.9;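 as to AC50: human H295R adrenal cells primed with 10 µM forskolin before dosing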). The note with it: actives raise or lower the signal. The procedure, abridged: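 H295R adrenal cells prestimulated 48 h with 10 uM forskolin, then exposed 48 h to test chemical in 0.1% DMSO. Progesterone in medium quantified by HPLC-MS/MS after MTBE extraction; viability checked by MTT in same wells.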

A short description of test [10]: CEETOX_H295R_ANDR: CeeTox H295R High-throughput Steroidogenesis Assay for Androstenedione (ANDR) (AID 2283436; active = hit-call score of the fitted dose curve at least 0.9, where 1 is the maximum; inactive = score below 0.9). The following applies: actives raise or lower the signal. The essentials: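 Medium from 48 h chemical-treated H295R adrenal cells was extracted with MTBE and androstenedione measured by LC-MS/MS. Activity was fit in both directions relative to DMSO. Cytotoxic concentrations were re-tested after dilution until MTT viability reached ≥70%.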

Results filed as inconclusive are left out. The source made the active and inactive calls. The calls were made as follows, unless noted: active = hit-call score of the fitted dose curve at least 0.9, where 1 is the maximum; inconclusive = response in the unintended direction; inactive = score below 0.9.

Peroxisome proliferator-activated receptor gamma (Homo sapiens), sequence (P37231 whole entry, looked up, the tested form may be a part): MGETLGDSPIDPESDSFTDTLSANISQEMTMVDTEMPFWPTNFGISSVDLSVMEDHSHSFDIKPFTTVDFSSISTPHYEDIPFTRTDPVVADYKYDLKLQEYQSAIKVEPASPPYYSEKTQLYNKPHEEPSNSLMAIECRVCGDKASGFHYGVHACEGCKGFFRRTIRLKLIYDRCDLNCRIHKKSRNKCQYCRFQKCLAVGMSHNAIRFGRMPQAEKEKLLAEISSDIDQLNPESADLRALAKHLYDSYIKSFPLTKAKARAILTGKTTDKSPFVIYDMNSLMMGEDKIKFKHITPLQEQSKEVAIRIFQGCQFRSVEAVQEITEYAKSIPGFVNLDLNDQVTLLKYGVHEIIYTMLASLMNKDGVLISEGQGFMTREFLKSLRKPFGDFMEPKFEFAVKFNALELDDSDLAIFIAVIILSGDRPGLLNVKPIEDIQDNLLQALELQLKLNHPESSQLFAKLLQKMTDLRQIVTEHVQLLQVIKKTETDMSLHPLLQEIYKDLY

Consider `CCCCCCCCCC(C)=O`, for which the outcome in [1] and in test [2] was inactive.

`O=C(Nc1ccccc1)c1cc(Cl)ccc1O`: the compound was called inactive in test [1] and in [2].

On to `CCCCNS(=O)(=O)c1ccc(C)cc1`, for which the call in [1] and in test [2] was inactive.

Turning to `CCCCC(=O)O`, the outcome in test [1] and in [2] was inactive.

Consider `CCCCCCCCC(CO)CCCCCC` (configuration not stated), for which the outcome in test [1] and in [2] was inactive.

As for `CC(CCC(=O)O)(c1ccc(O)cc1)c1ccc(O)cc1`, the compound was classed as inactive in test [1] and in test [2].

With `CCCCCCC=O`, the call in [1] and in test [2] was inactive.

Take `O=C(O)CCC(=O)O`: the call in [1] and in test [2] was inactive.

As to `CC1=CCC2CC1C2(C)C` (configuration not stated), the call in test [1] and in test [2] was inactive.

Regarding `N#Cc1ccc(C2CCCc3cncn32)cc1` (configuration not stated), the call in test [1] and in test [2] was inactive.

As for `C=C1C[C@H]2[C@@H]3C=C(C)C4=CC(=O)CC[C@]4(C)[C@H]3CC[C@]2(C)[C@@]1(OC(C)=O)C(C)=O`, the compound was classed as inactive in test [1] and in [2].

As for `c1ccc(Nc2cccc3ccccc23)cc1`, the call in test [1] and in test [2] was inactive.

As for `C[Si](C)(C)N[Si](C)(C)C`, the compound was called inactive in test [1] and in [2].

For `CCCCOCCOC(=O)COc1ccc(Cl)cc1Cl`, the call in test [1] and in test [2] was inactive.

Consider `CC1=NN(c2ccc(S(=O)(=O)O)cc2)C(=O)C1N=Nc1ccccc1` (configuration not stated), for which the compound was called inactive in test [1] and in [2].

On to `CC(C)c1ccc(O)c(C(C)C)c1`, for which the outcome in [1] and in [2] was inactive.

Turning to `CC(C)(C)N`, the outcome in [1] and in [2] was inactive.

For `CCCCCCCCCCCCCC(=O)OC(C)C`, the compound was classed as inactive in test [1] and in [2].

Turning to `CCCCCCOC(=O)CCCCC(=O)OCCCCCC`, the outcome in [1] and in [2] was inactive.

Turning to `CCCCCCOc1ccc(N)cc1`, the compound was called inactive in test [1] and in test [2].

On to `CCCCCC(=O)OCC`, for which the outcome in test [1] and in test [2] was inactive.

For `O=C(O)/C=C/c1ccccc1`, the result in [1] and in test [2] was inactive.

Regarding `COc1cc(O)c(C(=O)c2ccccc2)cc1S(=O)(=O)O`, the outcome in test [1] and in [2] was inactive.

For the compound `CCCCCCO`, the result in test [1] and in test [2] was inactive.

Consider `CCCCC(C=O)CC` (configuration not stated), for which the compound was classed as inactive in test [1] and in test [2].

For the compound `CCCCc1ccc(Cl)cc1`, the result in [1] and in test [2] was inactive.

`CCc1occc(=O)c1O`: the outcome in [1] and in [2] was inactive.

In the case of `CO[Si](C)(C)OC`, the compound was classed as inactive in test [1] and in test [2].

With `N#Cc1ccc(C(c2ccc(C#N)cc2)n2cncn2)cc1`, the result in test [1] and in test [2] was inactive.

Regarding `CCCCCC[C@@H](O)C/C=C\CCCCCCCC(=O)OCC(O)CO` (some centres not stated), the call in test [1] and in test [2] was inactive.

Consider `C[Si]1(C)O[Si](C)(C)O[Si](C)(C)O[Si](C)(C)O[Si](C)(C)O1`, for which the result in test [1] and in test [2] was inactive.

On to `C=C[Si](OCCOC)(OCCOC)OCCOC`, for which the compound was classed as inactive in test [1] and in [2].

Take `COc1ccc(-c2coc3cc(O)cc(O)c3c2=O)cc1`: the call in test [1], in test [7] and in test [8] was inactive. For the same compound, the AC50 – broadly, the midpoint of the concentration-response curve, whichever way the signal moves – in [3] is 6.15 µM (active); in test [4], 7.39 µM (active); in test [5], 3.65 µM (active); in [6], 5 µM (active); in test [9], 1.81 µM (active).

On to `C=CC(=O)OCCCCCCOC(=O)C=C`, for which the compound was classed as inactive in test [3], in test [4], in test [10], in test [5], in [6] and in test [7]. Further, the compound was called inactive in [8] and in test [9].

Regarding `CC(=O)c1ccccc1O`, in test [2], the result was inactive.

Take `CCCCCCCCCCCCCCCCCCOS(=O)(=O)O`: the compound was called inactive in test [1] and in [2].

As for `Nc1ccc(C(=O)O)cc1`, the compound was classed as inactive in test [1] and in test [2].

As for `CCOC(=O)C1=NOC(c2ccccc2)(c2ccccc2)C1`, the call in test [1] and in [2] was inactive.

Regarding `CCCCC(CC)COC(=O)/C=C/c1ccc(OC)cc1` (configuration not stated), the compound was classed as inactive in test [2].

As to `CN(C)c1ccc2nc3ccc(=[N+](C)C)cc-3sc2c1`, the values for the concentration at half-maximal activity (AC50) in test [1], in test [6] and in test [9] were 31.1 µM (active), 0.598 µM (active) and 0.617 µM (active), respectively. For the same compound, the outcome in [2], in [3], in test [4], in test [5], in test [7] and in test [8] was inactive.
